From PubChem BioAssay
Most compounds without a hit are left out; they make up all but 7.9% or so of the library.
Hedgehog inh: blocks Sonic Hedgehog signaling; Shh-LIGHT2 Gli-luciferase reporter, 30 h; inhibition, % (no concentration beside the values); 2.1% of 22,000 active; AID 2313;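 active = mean inhibition across valid replicates above about 65%, limit read from the data; inconclusive = mean under the limit, yet half or more replicates past it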;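 also: pathway switched on by Shh-conditioned medium diluted 1 in 25 in low serum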
NOMO-1 viab: STK33 inhibitor candidate reducing NOMO-1 cell viability | NOMO-1 AML viability, CellTiter-Glo luminescence, 72 h | inhibition, % (test concentration not listed) | 7.5% of 37,000 active | AID 2330; in the data active = inhibition above about 80%; inconclusive = no clear call, values can overlap the other calls
MITF inhib: inhibitors of MITF; TRPM1 promoter luciferase, luminescence, 24 h; inhibition, % (test concentration not listed); 0.28% of 37,000 active; in the data active = inhibition above about 85%; inconclusive = no clear call, values can overlap the other calls; inactive = below about 68%;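 also: human melanocyte line stably carrying TRPM1 promoter luciferase reporter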
An asterisk follows results filed as active; ? = inconclusive; . = no result shown.

SMILES	Hedgehog inh	NOMO-1 viab	MITF inhib
C[C@H]1CN([C@@H](C)CO)C(=O)c2cc(NC(=O)Cc3ccccc3)ccc2O[C@H]1CN(C)Cc1ccc(C(=O)Nc2ccccc2N)cc1	.	108*	5
CCOC(=O)c1ccccc1NC(=O)c1cc(Cl)ccc1NC(=O)c1ccc(OC)cc1	.	11	7
Cc1sc(NC(=O)COc2ccccc2)c(C(N)=O)c1-c1ccccc1	.	42	-6
Cc1ccc(NC(=O)CN(c2cc(Cl)c(Cl)cc2Cl)S(C)(=O)=O)cc1	.	16	4
O=S(=O)(Nc1nc2ccccc2nc1NCCc1ccccc1)c1ccc(Cl)cc1	78*	18	47
C[C@H]1CN([C@@H](C)CO)C(=O)c2cc(NC(=O)C3CC3)ccc2O[C@H]1CN(C)Cc1ccncc1	.	-9	0
C[C@@H]1CN([C@H](C)CO)C(=O)Cc2cc(NC(=O)c3ccncc3)ccc2O[C@@H]1CN(C)Cc1ccc(Oc2ccccc2)cc1	73*	25	4
Cc1cc(C(F)(F)F)c2c(n1)sc1c(=O)[nH]c(C)nc12	14	-12	-11
COc1ccc(NC(=O)Nc2cccc3c2O[C@@H](CN(C)Cc2ccc(C(=O)Nc4ccccc4N)cc2)[C@H](C)CN([C@@H](C)CO)C3=O)cc1	.	126*	5
COc1ccc(NC(=O)Nc2ccc3c(c2)CC(=O)N([C@H](C)CO)C[C@H](C)[C@H](CN(C)S(=O)(=O)c2ccc(F)cc2)O3)cc1	-48	126*	25
CNC[C@@H]1Oc2ccc(NC(=O)CCN3CCOCC3)cc2CC(=O)N([C@H](C)CO)C[C@@H]1C	-2	8	2
C[C@@H]1CN([C@H](C)CO)C(=O)c2cccc(NC(=O)c3ccc(-c4nccs4)cc3)c2O[C@H]1CN(C)Cc1ccc(C(=O)O)cc1	-31	12	-13
C[C@@H]1CN([C@H](C)CO)C(=O)c2cccc(NS(C)(=O)=O)c2O[C@@H]1CN(C)Cc1ccccc1	-76	9	-5
CC12CCC(=O)C=C1CCC1(C)C2(C)CCC2(C)C(C(=O)CO)CCC21C (stereo not given)	47	94*	30
C[C@H]1CN([C@@H](C)CO)C(=O)c2cc(NC(=O)Nc3cccc4ccccc34)ccc2O[C@H]1CN(C)Cc1ccc2c(c1)OCO2	23	97*	-1
Cc1cc(C(=O)CSc2nnnn2-c2ccccc2)c(C)n1-c1cc(F)ccc1F	.	13	7
C[C@@H]1CN([C@H](C)CO)C(=O)c2cccc(NC(=O)Nc3ccc(F)cc3)c2O[C@@H]1CN(C)Cc1ccc(Cl)c(Cl)c1	16	31	1
C/C=C(\C)CC(/C=C(\C)C(O)C(C)/C=C(\C)C(O)C(C)/C=C/C(O)C/C=C/C(O)C(O)C(=O)O)C(=O)O (stereo not given)	-23	22	-1
C[C@@H]1CN([C@H](C)CO)C(=O)c2cc(NC(=O)Nc3ccc(F)cc3)ccc2O[C@@H]1CN(C)Cc1ccc(Oc2ccccc2)cc1	?	124*	14
C[C@H]1CN([C@@H](C)CO)C(=O)c2cccc(NC(=O)C3CCCCC3)c2O[C@H]1CN(C)Cc1ccc(-c2ccccc2)cc1	3	87*	-1
C[C@@H]1CN([C@H](C)CO)C(=O)Cc2cc(NS(=O)(=O)c3ccccc3)ccc2O[C@@H]1CN(C)Cc1ccc(Oc2ccccc2)cc1	53	?	11
C[C@@H]1CN([C@@H](C)CO)C(=O)c2cccc(NC(=O)C3CC3)c2O[C@H]1CN(C)Cc1ccc(Cl)c(Cl)c1	-5	65	-7
COc1ccc(Cl)cc1Nc1nc(N)nc(-c2oc3ccccc3c2C)n1	.	12	-6
C[C@H]1CN([C@@H](C)CO)C(=O)c2cccc(NC(=O)Nc3cccc4ccccc34)c2O[C@H]1CN(C)Cc1ccc(C(F)(F)F)cc1	17	53	14
COc1ccc(C(=O)C(C)Oc2ccc(NC(=O)c3cccc(OC)c3)cc2)cc1 (stereo not given)	.	125*	45
SMILES	Hedgehog inh	NOMO-1 viab	MITF inhib
Cc1ccc(NC(=O)CSc2nnc(-c3cccc4ccccc34)n2-c2ccccc2)c(C)c1	.	27	34
COc1ccc(OC)c(NC(=O)c2c(NC(=O)c3ccco3)sc3c2CCC3)c1	.	0	-23
C[C@H]1CN([C@@H](C)CO)C(=O)c2cccc(NC(=O)Nc3ccc(C(F)(F)F)cc3)c2O[C@@H]1CN(C)Cc1ccc(C(=O)O)cc1	-30	-9	-4
C[C@@H]1CCCCO[C@H](CN(C)C(=O)C2CCCCC2)[C@@H](C)CN([C@H](C)CO)C(=O)c2cc(NS(=O)(=O)c3ccc(Cl)cc3)ccc2O1	-50	34	4
O=C1NC(=O)c2cc(-c3ccccc3)ccc21	-22	-13	-15
Nc1nc(N2CCOCC2)ncc1S(=O)(=O)c1ccc(Cl)cc1	-16	0	9
C[C@@H]1CCCCO[C@@H](CN(C)C(=O)Nc2ccc(C(F)(F)F)cc2)[C@@H](C)CN([C@H](C)CO)C(=O)c2cc(NS(=O)(=O)c3ccc(F)cc3)ccc2O1	98*	110*	40
COc1ccc(S(=O)(=O)N(C)C[C@@H]2Oc3ccc(NC(=O)Nc4ccc(C(F)(F)F)cc4)cc3C(=O)N([C@@H](C)CO)C[C@H]2C)cc1	.	48	-9
COC(=O)c1ccccc1NC(=O)CN(c1ccc(C)c(Cl)c1)S(C)(=O)=O	.	29	8
C[C@H](CO)N1C[C@H](C)[C@H](CN(C)Cc2ccc(Cl)c(Cl)c2)Oc2c(NC(=O)Nc3ccc(C(F)(F)F)cc3)cccc2C1=O	-26	94*	10
C[C@H]1CN([C@@H](C)CO)C(=O)Cc2cc(N(C)C)ccc2O[C@H]1CN(C)Cc1ccc(C(=O)Nc2ccccc2N)cc1	.	141*	31
C[C@@H]1CN([C@H](C)CO)C(=O)c2cc(NC(=O)NC3CCCCC3)ccc2O[C@H]1CN(C)C	.	14	3
Cc1c(OC(=O)c2ccco2)ccc2c3c(c(=O)oc12)CCC3	3	29	-8
COC(=O)c1c(NC(=O)CSc2ncn[nH]2)sc2c1CCCC2	.	32	18
C[C@H]1CN([C@@H](C)CO)C(=O)c2cc(NS(=O)(=O)c3ccc(F)cc3)ccc2O[C@H]1CN(C)Cc1ccc(Cl)c(Cl)c1	14	11	1
C[C@@H]1CN([C@H](C)CO)C(=O)c2cccc(NC(=O)Nc3ccccc3)c2O[C@H]1CN(C)Cc1ccc(Oc2ccccc2)cc1	-14	23	11
CCOC(=O)C1=C(CSc2ccc(Cl)cc2)NC(=O)NC1c1cc(C)ccc1C (stereo not given)	48	115*	-30
C[C@H](CO)N1C[C@H](C)[C@@H](CN(C)Cc2ccc(Cl)c(Cl)c2)Oc2c(NC(=O)Nc3cccc4ccccc34)cccc2C1=O	-31	115*	27
COc1ccc(NC(=O)Nc2cccc3c2O[C@H](CN(C)S(=O)(=O)c2ccc(Cl)cc2)[C@H](C)CN([C@@H](C)CO)C3=O)cc1	33	15	-6
N#C/C(=C\c1cc(Cl)cc(Cl)c1)c1cccnc1	73*	83*	2
Cc1nc2ccc(F)cc2c2c1CCN2c1ccc(Cl)cc1	.	107*	44
C[C@@H]1CN([C@@H](C)CO)C(=O)c2cccc(NC(=O)c3ccc(-c4nccs4)cc3)c2O[C@@H]1CN(C)Cc1ccc(Cl)c(Cl)c1	20	52	20
C[C@@H]1CCCCO[C@@H](CN(C)Cc2ccc(C(=O)Nc3ccccc3N)cc2)[C@@H](C)CN([C@H](C)CO)C(=O)c2cc(NC(=O)C3CCCCC3)ccc2O1	.	123*	-21
CCCCCCCC(O)C(O)C1CC(OC)=CC(=O)O1 (stereo not given)	-9	5	-1
COc1ccccc1C1CCN(Cc2cccc3ccccc23)CC1	-6	100*	7
C[C@@H]1CN([C@H](C)CO)C(=O)c2cccc(NC(=O)Nc3cccc4ccccc34)c2O[C@@H]1CN(C)Cc1ccc(Cl)c(Cl)c1	12	62	31
CCN1C(=O)C(O)(CC(=O)c2ccco2)c2cc(Br)ccc21 (stereo not given)	.	122*	-1
C[C@@H]1CN([C@@H](C)CO)C(=O)c2cccc(NC(=O)Nc3ccccc3)c2O[C@H]1CN(C)Cc1ccc2c(c1)OCO2	-36	89*	42
